Legend:
Test in all cases: log2 ratio of Biotin-Ahx-Ub-VS probe labelling (fragment/DMSO); higher = less target engagement (more negative = stronger competition), active = hit call of the paper (q ≤ 0.05, log2 ratio ≤ -1)
Settings in all cases: compound concentration: 200 uM; treatment time: 3 h
USP42 = molecular target: T1, USP42 (UniProt Q9H9J4)
T1 sequence (whole entry): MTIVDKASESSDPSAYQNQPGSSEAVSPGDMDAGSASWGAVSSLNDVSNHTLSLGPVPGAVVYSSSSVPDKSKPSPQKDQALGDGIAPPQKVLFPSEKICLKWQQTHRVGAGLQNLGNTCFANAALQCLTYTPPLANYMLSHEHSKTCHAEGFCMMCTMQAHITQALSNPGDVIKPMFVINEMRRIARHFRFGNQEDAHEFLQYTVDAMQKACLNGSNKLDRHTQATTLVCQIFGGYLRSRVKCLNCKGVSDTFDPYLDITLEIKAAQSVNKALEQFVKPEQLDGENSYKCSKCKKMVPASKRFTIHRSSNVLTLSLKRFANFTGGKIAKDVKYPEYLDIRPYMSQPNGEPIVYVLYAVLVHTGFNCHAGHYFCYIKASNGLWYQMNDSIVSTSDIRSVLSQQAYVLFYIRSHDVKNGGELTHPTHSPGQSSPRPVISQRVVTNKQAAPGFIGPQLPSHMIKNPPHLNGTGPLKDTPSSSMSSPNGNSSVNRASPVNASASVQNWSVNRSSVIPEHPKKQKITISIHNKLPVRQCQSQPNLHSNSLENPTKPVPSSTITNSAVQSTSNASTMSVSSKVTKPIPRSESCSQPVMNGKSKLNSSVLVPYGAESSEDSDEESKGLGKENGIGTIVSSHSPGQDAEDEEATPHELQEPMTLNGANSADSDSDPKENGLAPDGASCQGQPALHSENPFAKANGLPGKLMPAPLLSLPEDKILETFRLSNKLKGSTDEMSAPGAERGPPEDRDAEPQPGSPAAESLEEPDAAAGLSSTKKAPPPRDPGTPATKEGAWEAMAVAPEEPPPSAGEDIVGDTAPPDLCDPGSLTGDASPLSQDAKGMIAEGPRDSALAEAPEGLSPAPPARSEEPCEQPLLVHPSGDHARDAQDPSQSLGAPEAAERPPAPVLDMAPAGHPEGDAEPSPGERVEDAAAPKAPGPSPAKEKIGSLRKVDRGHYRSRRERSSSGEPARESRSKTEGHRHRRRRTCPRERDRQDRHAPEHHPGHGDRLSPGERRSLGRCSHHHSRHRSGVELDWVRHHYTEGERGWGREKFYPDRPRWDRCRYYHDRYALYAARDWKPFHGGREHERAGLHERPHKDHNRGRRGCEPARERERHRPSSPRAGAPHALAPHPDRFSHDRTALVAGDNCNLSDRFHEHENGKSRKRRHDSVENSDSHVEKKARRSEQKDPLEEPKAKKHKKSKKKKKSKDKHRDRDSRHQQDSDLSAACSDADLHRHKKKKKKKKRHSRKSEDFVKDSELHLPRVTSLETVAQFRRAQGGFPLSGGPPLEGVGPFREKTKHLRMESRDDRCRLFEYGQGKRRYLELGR
Method in brief: (§1)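 Fragment (200 µM) or vehicle was incubated for 3 h with triplicate HEK293T lysate samples of 495 µg, which were then treated with Biotin-Ahx-Ub-VS at 0.5 µM final for 1 h. Labelled DUBs were enriched on NeutrAvidin, digested with LysC and trypsin, and analysed by diaPASEF LC-MS/MS. Values are average log2 fragment/vehicle ratios from an unpaired t-test on global-median-normalised Spectronaut label-free quantities, using proteins with ≥2 unique peptides.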

USP46 = USP46 (UniProt P62068)
Chain of USP46 (P62068 whole entry): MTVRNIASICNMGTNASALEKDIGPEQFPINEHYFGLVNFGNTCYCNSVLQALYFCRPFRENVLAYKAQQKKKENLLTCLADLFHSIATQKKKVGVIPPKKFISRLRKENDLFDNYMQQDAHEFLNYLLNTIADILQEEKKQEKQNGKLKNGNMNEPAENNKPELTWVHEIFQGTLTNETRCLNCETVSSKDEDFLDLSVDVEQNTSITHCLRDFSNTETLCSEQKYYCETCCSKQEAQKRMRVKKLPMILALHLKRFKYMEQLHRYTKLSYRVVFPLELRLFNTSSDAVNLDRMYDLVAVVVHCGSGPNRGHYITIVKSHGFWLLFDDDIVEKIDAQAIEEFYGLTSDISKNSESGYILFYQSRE
Method in brief: as §1

USP47 = molecular target: T2, USP47 (UniProt Q96K76)
T2 sequence (whole entry): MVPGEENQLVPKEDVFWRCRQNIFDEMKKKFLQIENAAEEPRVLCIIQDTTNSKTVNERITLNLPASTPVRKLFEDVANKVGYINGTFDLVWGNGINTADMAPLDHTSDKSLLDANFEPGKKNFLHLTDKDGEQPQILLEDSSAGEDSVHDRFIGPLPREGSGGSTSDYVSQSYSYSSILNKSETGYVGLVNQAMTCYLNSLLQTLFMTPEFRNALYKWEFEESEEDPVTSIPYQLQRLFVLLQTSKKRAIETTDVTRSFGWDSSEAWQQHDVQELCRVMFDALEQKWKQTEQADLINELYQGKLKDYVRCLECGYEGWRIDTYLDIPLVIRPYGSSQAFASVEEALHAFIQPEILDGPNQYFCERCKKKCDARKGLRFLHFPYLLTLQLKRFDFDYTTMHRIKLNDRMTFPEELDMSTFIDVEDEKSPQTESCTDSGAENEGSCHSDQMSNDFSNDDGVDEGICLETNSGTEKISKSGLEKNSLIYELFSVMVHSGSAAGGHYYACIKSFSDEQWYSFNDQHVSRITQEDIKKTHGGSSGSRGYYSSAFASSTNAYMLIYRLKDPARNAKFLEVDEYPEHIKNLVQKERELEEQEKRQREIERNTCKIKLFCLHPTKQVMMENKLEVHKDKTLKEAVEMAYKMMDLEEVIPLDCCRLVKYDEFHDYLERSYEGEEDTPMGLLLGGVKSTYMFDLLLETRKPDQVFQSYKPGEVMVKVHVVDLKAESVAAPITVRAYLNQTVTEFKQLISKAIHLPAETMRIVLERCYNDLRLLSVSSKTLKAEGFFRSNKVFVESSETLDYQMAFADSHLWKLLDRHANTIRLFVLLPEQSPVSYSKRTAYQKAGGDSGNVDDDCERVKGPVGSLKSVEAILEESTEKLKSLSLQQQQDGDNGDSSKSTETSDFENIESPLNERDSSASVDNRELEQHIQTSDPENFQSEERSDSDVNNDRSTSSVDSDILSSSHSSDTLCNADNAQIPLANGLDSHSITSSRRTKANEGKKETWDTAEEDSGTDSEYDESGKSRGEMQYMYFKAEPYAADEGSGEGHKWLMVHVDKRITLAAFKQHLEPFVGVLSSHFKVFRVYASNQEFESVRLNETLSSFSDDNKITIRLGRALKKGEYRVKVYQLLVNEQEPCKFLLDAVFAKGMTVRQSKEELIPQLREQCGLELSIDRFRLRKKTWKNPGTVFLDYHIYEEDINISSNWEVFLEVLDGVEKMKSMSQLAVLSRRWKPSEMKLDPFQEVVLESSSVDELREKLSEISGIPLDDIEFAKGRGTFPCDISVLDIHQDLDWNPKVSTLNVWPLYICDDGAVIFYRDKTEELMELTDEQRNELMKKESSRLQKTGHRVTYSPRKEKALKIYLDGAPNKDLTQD
Method in brief: as §1

USP48 = molecular target: T3, USP48 (UniProt Q86UV5)
T3 sequence (whole entry): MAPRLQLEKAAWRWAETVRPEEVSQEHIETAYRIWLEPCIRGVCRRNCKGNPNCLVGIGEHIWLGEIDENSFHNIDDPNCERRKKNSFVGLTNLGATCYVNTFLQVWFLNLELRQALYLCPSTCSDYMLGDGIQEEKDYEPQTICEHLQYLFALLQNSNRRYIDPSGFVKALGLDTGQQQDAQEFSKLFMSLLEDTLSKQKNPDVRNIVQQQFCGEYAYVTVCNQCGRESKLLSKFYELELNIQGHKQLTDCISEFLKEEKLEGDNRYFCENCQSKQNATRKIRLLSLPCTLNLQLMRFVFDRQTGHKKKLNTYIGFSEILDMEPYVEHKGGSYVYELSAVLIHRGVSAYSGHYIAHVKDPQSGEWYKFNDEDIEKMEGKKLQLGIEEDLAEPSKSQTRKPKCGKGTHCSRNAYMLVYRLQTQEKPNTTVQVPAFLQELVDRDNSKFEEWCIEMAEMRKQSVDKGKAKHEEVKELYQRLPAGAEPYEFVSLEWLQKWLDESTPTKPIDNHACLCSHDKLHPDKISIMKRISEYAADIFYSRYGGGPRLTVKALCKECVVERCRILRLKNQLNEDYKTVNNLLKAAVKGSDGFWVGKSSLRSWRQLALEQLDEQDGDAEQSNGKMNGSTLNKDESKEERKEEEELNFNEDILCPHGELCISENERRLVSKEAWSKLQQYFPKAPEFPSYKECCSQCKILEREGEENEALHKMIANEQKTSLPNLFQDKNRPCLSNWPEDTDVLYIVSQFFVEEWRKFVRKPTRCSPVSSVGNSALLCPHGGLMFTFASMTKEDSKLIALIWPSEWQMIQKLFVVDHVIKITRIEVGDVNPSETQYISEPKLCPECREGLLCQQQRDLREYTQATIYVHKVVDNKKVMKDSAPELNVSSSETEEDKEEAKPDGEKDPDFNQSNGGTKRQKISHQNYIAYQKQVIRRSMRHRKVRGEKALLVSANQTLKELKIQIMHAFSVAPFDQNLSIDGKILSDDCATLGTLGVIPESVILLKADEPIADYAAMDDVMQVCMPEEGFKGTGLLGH
Method in brief: as §1

USP5 = molecular target: T4, USP5 (UniProt P45974)
T4 sequence (whole entry): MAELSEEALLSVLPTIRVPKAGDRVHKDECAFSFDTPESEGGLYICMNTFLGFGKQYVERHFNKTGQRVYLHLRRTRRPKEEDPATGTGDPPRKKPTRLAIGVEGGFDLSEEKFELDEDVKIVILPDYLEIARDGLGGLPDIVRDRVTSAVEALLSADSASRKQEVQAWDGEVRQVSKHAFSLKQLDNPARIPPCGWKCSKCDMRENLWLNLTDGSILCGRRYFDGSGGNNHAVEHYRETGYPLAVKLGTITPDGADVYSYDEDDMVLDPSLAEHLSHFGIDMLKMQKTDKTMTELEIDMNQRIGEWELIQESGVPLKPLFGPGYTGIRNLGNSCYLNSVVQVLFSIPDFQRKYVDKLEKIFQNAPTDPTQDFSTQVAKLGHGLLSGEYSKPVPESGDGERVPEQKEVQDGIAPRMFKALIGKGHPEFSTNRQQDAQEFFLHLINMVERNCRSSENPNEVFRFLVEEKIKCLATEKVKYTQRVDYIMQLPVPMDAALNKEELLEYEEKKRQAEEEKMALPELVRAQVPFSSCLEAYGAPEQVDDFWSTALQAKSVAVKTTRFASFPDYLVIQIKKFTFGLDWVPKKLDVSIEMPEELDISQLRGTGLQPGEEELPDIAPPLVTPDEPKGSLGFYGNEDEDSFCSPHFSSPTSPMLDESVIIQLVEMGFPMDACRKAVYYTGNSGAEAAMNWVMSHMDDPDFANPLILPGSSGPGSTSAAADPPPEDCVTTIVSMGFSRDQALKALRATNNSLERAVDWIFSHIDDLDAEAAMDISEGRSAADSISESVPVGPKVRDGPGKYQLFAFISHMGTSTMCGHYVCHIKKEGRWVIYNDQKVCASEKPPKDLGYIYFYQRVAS
Method in brief: as §1

USP54 = USP54 (UniProt Q70EL1)
Chain of USP54 (Q70EL1 whole entry): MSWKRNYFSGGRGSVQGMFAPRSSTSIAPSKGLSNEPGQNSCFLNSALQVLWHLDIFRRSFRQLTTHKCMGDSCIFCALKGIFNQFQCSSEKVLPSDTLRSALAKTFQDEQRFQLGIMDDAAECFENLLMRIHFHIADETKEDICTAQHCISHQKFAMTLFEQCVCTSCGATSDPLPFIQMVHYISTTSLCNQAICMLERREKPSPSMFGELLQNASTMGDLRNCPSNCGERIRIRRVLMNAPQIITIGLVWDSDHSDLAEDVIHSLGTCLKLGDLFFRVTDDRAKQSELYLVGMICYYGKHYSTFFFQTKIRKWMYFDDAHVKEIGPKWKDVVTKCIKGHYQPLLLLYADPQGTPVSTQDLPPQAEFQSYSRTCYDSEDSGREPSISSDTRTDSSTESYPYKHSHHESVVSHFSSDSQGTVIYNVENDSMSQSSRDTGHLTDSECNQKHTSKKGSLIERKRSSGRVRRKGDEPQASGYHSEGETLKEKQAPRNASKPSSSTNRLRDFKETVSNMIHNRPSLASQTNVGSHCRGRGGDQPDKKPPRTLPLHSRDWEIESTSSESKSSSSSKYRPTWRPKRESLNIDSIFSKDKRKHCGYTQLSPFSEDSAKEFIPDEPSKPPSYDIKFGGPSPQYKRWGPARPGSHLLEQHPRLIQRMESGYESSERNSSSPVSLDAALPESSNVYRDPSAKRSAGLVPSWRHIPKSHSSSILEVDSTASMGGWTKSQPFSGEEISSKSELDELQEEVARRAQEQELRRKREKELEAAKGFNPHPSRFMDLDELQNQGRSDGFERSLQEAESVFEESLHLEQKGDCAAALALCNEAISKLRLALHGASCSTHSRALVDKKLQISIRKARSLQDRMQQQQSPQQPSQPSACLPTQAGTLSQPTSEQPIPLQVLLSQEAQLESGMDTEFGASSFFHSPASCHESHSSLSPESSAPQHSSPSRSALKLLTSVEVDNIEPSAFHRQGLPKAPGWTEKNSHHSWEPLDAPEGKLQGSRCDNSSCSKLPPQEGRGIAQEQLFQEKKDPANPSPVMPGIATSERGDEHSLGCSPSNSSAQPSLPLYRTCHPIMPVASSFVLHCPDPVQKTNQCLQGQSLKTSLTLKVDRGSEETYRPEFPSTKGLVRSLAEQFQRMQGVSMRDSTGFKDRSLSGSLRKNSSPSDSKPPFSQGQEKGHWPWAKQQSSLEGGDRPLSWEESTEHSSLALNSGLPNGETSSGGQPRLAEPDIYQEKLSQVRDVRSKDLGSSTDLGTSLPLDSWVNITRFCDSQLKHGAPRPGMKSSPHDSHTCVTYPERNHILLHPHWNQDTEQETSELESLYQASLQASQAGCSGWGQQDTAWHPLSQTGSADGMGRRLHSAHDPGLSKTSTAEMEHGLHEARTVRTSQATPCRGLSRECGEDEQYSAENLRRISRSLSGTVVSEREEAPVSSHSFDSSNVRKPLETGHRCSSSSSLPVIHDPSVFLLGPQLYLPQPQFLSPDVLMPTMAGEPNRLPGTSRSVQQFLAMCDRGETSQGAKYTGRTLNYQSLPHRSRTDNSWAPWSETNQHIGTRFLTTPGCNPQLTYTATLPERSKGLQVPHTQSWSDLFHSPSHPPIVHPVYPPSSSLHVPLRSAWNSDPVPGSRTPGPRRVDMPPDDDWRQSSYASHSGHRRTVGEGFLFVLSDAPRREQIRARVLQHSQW
Method in brief: as §1

USP7 = USP7 (UniProt Q93009)
Chain of USP7 (Q93009 whole entry, looked up): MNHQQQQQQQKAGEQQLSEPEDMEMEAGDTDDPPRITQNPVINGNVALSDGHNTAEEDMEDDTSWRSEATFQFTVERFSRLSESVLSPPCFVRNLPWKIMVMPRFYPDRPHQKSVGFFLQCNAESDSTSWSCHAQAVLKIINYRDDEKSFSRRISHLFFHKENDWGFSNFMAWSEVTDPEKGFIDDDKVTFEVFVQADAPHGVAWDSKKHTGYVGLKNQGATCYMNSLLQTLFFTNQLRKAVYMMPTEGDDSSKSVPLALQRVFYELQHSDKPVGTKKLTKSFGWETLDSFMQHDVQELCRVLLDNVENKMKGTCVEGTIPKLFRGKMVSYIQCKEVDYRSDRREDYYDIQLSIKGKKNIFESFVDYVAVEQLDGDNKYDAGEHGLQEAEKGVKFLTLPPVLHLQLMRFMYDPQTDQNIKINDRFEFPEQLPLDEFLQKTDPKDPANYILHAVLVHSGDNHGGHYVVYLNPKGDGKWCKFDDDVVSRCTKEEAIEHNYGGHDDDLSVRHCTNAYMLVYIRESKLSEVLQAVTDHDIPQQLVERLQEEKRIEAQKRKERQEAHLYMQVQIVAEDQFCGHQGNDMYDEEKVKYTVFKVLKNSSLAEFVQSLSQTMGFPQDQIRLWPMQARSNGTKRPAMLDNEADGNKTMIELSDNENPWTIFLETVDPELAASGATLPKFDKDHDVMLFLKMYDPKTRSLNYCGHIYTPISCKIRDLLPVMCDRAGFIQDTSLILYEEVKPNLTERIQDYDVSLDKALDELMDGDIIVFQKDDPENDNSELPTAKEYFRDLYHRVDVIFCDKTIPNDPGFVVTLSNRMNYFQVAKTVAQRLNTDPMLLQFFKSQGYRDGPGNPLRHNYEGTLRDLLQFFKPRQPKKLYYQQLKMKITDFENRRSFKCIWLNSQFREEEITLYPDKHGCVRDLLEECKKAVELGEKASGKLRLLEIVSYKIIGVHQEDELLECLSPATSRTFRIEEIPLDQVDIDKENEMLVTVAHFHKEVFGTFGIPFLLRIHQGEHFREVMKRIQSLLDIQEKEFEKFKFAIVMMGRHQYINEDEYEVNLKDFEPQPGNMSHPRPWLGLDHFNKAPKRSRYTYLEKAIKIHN
Method in brief: as §1

USP8 = molecular target: T5, USP8 (UniProt P40818)
T5 sequence (whole entry): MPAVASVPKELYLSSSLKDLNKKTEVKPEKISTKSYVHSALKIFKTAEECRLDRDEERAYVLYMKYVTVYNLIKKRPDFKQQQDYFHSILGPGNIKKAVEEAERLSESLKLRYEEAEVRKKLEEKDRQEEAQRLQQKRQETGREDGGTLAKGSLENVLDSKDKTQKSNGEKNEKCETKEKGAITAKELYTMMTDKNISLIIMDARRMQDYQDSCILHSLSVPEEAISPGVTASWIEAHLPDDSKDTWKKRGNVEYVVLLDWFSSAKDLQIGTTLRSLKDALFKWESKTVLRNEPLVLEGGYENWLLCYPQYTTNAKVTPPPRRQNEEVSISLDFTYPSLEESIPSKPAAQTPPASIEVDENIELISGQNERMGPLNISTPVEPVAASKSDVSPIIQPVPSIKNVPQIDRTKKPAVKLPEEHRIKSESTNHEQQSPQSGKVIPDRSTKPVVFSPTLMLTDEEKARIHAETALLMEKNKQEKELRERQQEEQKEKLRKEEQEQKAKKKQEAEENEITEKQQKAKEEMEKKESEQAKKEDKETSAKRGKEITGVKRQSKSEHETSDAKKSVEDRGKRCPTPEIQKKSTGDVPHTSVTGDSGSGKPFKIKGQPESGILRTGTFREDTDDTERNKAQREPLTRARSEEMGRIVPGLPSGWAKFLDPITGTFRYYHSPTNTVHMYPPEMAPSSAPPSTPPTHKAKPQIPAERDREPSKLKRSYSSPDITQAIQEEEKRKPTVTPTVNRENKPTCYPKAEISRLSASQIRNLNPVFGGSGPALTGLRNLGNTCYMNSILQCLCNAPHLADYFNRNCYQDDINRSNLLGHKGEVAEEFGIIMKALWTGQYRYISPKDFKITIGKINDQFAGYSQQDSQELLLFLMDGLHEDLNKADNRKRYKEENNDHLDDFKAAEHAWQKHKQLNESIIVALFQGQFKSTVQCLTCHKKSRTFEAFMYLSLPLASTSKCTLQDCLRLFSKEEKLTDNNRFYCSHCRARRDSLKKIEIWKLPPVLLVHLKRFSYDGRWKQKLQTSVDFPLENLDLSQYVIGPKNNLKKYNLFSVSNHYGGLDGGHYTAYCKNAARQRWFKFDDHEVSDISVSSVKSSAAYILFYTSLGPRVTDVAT
Method in brief: as §1

USP9X = USP9X (UniProt Q93008)
Method in brief: as §1

UniProt O00487 = molecular target: UniProt O00487
Chain of UniProt O00487 (O00487 whole entry): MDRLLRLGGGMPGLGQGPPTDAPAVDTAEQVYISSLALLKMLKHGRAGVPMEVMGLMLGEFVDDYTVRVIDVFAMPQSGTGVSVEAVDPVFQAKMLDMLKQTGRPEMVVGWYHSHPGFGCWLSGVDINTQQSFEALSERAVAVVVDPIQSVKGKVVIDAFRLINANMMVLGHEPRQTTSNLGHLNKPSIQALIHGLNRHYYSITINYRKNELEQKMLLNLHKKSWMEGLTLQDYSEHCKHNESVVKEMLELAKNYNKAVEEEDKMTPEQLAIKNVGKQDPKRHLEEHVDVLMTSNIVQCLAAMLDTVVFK
Method in brief: as §1

Measured: log2 ratio of Biotin-Ahx-Ub-VS probe labelling

O=C(CCl)Nc1ccc(F)cc1Cl
inactive: USP42 0.367 | USP46 -0.157 | USP48 -0.144 | USP5 -0.28 | USP54 0.679 | USP7 -0.395 | USP8 -0.165 | USP9X -0.538 | UniProt O00487 -0.0503
active: USP47 -1.41
